Laboratory results as given in the supplement of paper PMC6555819.

Assays:
Assay in all cases: PBM binding z-score (relative to random genomic background probes); higher = stronger binding; sequences stand for … in GC…GCGATTGACAGCGTAGAATGAAGG
[1] = system: FXR:RXRa (NR concentration 270 nM, RXRa partner concentration 90 nM)
In short: (§1)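 Binding buffer was PBS pH 7.4 with 2% milk, 0.02% Triton X-100, 1 mM DTT, 0.2 mg/mL BSA and 0.4 mg/ml salmon testes DNA. In it, ligand-free nuclear receptor dimers were incubated 1 h on custom Agilent 4×180K protein-binding microarrays carrying double-stranded probes. Antibodies against each partner (one per run) detected binding, and z-scores were calculated against random background probes after regression normalization of scanned fluorescence.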

[2] = system: LXRa:RXRa (NR concentration 270 nM, RXRa partner concentration 90 nM)
In short: as §1

[3] = system: LXRa homodimer (NR concentration 270 nM)
In short: as §1

[4] = system: LXRb:RXRa (NR concentration 270 nM, RXRa partner concentration 90 nM)
In short: as §1

[5] = system: LXRb homodimer (NR concentration 270 nM)
In short: as §1

[6] = system: PPARa:RXRa (NR concentration 270 nM, RXRa partner concentration 90 nM)
In short: as §1

[7] = system: PPARg:RXRa (NR concentration 180 nM, RXRa partner concentration 90 nM)
In short: as §1

[8] = system: PPARg:RXRa 270nM:90nM, anti-RXR (NR concentration 270 nM, RXRa partner concentration 90 nM)
In short: as §1

[9] = system: PPARg:RXRa 30nM:10nM, anti-RXR (NR concentration 30 nM, RXRa partner concentration 10 nM)
In short: as §1

[10] = system: PPARg:RXRa 90nM:30nM, anti-RXR (NR concentration 90 nM, RXRa partner concentration 30 nM)
In short: as §1

[11] = system: PPARg:RXRa DBDmut IVT, anti-RXR (DBD mutation: RXRa K156A/R161A, NR concentration 270 nM, RXRa partner concentration 90 nM)
In short: as §1

[12] = system: PPARg:RXRa IVT, anti-PPARg (NR concentration 270 nM, RXRa partner concentration 90 nM)
In short: as §1

[13] = system: PPARg DBDmut:RXRa IVT, anti-PPARg (DBD mutation: PPARg1 K132A/R137A, NR concentration 270 nM, RXRa partner concentration 90 nM)
In short: as §1

[14] = system: PPARg DBDmut IVT, anti-PPARg (DBD mutation: PPARg1 K132A/R137A, NR concentration 270 nM)
In short: as §1

[15] = system: PPARg homodimer (NR concentration 180 nM)
In short: as §1

[16] = system: PXR:RXRa (NR concentration 270 nM, RXRa partner concentration 90 nM)
In short: as §1

[17] = system: PXR homodimer (NR concentration 270 nM)
In short: as §1

[18] = system: RARa:RXR (NR concentration 270 nM, RXRa partner concentration 90 nM)
In short: as §1

[19] = system: RARa homodimer (NR concentration 270 nM)
In short: as §1

[20] = system: RARb:RXRa (NR concentration 270 nM, RXRa partner concentration 90 nM)
In short: as §1

Sequence | PBM binding z-score [1] | PBM binding z-score [2] | PBM binding z-score [3] | PBM binding z-score [4] | PBM binding z-score [5] | PBM binding z-score [6] | PBM binding z-score [7] | PBM binding z-score [8] | PBM binding z-score [9] | PBM binding z-score [10] | PBM binding z-score [11] | PBM binding z-score [12] | PBM binding z-score [13] | PBM binding z-score [14] | PBM binding z-score [15] | PBM binding z-score [16] | PBM binding z-score [17] | PBM binding z-score [18] | PBM binding z-score [19] | PBM binding z-score [20]
CCTGCTAGGTCGATGGTCAGCTAAAGCAGCTCGC | -0.156 | -0.179 | -0.637 | -0.279 | -0.599 | 0.0378 | 0.232 | 1.43 | -0.649 | 0.713 | 0.713 | 0.603 | -1.63 | -0.626 | -0.348 | -0.314 | -0.494 | -0.143 | -0.87 | 1.03
AGAATGAGGTTACCATAGATCAGGGAAACGCTTG | 1.71 | 6.81 | -0.421 | 3.61 | -0.0924 | 3.14 | 2.41 | 2.09 | 0.706 | 1.29 | 3.38 | 3.18 | 0.359 | 0.63 | 0.136 | 0.897 | 0.179 | 1.54 | 0.172 | 1.79
TCATATAGGTAAATGCTAGATGAAAGTCCGATCT | 0.267 | 0.34 | -0.249 | 0.68 | -0.163 | 1.06 | 1.06 | 1.99 | 3.6 | 2.79 | 3.61 | 1.84 | 0.931 | 1.42 | -0.0567 | 0.422 | 0.0659 | 0.328 | 0.951 | 0.201
CAAACTAGGTCACTGGAAGGTCAAAGTCCGCATG | 5.47 | 5.41 | 4.68 | 4.88 | 1.36 | 5.88 | 9.17 | 7.25 | 5.53 | 7.22 | 8.42 | 8.89 | 7.66 | 2.9 | 9.82 | 5.36 | 2.12 | 7.1 | 3.34 | 4.9
AATACAGGGTCTTCGTAGGCCAGAGTACGCACAG | -0.0491 | 0.0766 | -0.419 | -0.205 | -0.311 | 0.156 | 0.75 | 0.174 | 0.334 | 0.137 | 0.0875 | 0.764 | 0.236 | 0.68 | -0.584 | -0.0215 | -0.304 | 0.585 | 0.404 | 0.544
TCTAGCAGGCCAGAGGGTCGCTCAAGAGGTACGG | -2.83 | -0.514 | -0.98 | -0.425 | -1.97 | 0.269 | 0.213 | 1.29 | 1.69 | 1.37 | 0.74 | -0.213 | -1.68 | -1.41 | -0.918 | -0.366 | -0.896 | -0.208 | -1.48 | 0.463
AGAATGACGTTATTAAGATCAGGGAATTGCGGTC | -0.71 | -0.589 | -0.146 | -0.6 | -0.12 | -0.251 | 0.405 | 0.0531 | -0.0762 | 0.151 | -0.6 | -0.306 | 0.0629 | 0.222 | -0.803 | -0.327 | -0.378 | -0.472 | -0.0308 | -0.451
TTACCAAGGTGAAGGTCGTTGAACCCTCTGTAGA | 3.72 | 3.95 | 1.78 | 2.99 | -0.723 | 3.27 | 3.46 | 4.28 | 2.15 | 3.9 | 1.76 | 3.38 | 0.136 | 0.367 | 0.968 | 3.18 | 0.277 | 3.4 | -0.283 | 2.4
CAAACTAGGTCCAAGGTCAAAGTCGAGCCAACCA | 3.97 | 3.48 | 1.97 | 3.75 | 0.508 | 5.32 | 9.35 | 7.68 | 7.65 | 8.28 | 2.64 | 4.91 | 0.406 | 0.226 | 1.83 | 3.7 | 1.57 | 3.71 | 1.6 | 3.51
CCTCTGAGGACAACAGGAGGTCAGAGCTGCCAGA | 1.9 | 2.12 | 1.95 | 1.33 | -0.394 | 1.88 | 0.389 | 0.288 | -0.556 | -0.276 | 0.791 | 0.943 | -0.185 | -0.809 | 1.58 | 1.87 | 0.497 | 2.39 | 0.218 | 2.9
TCATATAGGTAAAGGTGACAGTCGAACGATATGA | 0.847 | 1.04 | 0.0349 | 0.847 | -0.211 | 2.88 | 3.72 | 4.32 | 4.16 | 4.4 | 4.04 | 4.07 | 1.74 | 1.19 | 0.889 | 0.897 | 0.245 | 1.44 | 0.76 | 1.9
CAAACTAGCTCAAGAGGTCAAAGTCCGCTTCCCG | 4.69 | 5.44 | 5.42 | 5.16 | 1.67 | 5.04 | 1.65 | 3.87 | 1.52 | 2.88 | 0.982 | 2.06 | 0.545 | 0.408 | 2.37 | 5.37 | 1.87 | 5.13 | 1.34 | 3.96
TCTTGTAGATCAATAGAGGTTAAGAACGTGCGCT | 0.948 | 2.59 | 0.355 | 1.46 | -0.115 | 1.92 | 0.397 | 1.66 | 2.84 | 2.58 | 1.69 | 1.17 | 0.658 | 1.03 | 0.496 | 1.51 | 0.111 | 1.83 | 0.544 | 0.956
TAGCCTACGTCATTCAGGGGCCAGTATAGAAAGC | -0.632 | -0.447 | -0.497 | 0.157 | -0.0304 | -0.0175 | 0.374 | -0.279 | -0.505 | -0.468 | -0.459 | -0.0447 | 0.682 | 0.371 | 0.00959 | -0.22 | -0.62 | -0.258 | -0.456 | 0.27
